High-throughput results as filed in PubChem BioAssay.
Shown are actives, neighbours in structure and some others; about 3.1% of the full set was active somewhere.
Bead autofluor: compound fluorescence in toxin protease inhibitor counterscreen; AID 624483; hit rate 3.1% among 360,000; compound autofluorescence counterscreen, microsphere flow cytometry; active compounds read high; fluorescence intensity (no concentration beside the values); in the data active means fluorescence intensity above about 16000; inconclusive means no clear call, values can overlap the other calls
BoNT-A LC inh2: BoNT A light chain protease inhibition; multiplex microsphere protease substrate cleavage, flow cytometry; inhibition, % at 10 µM; hit rate 0.17% among 360,000; further: plate controls were buffer without enzyme for full effect and enzyme alone for no effect
PriA SSB inh: blocks PriA binding to SSB C-terminal tail | hit rate 0.6% among 430,000 | AlphaScreen SSBct-PriA binding, biotinylated peptide | inhibition, % at 33 µM; in the data active means inhibition mostly above about 37%, no sharp cut-off; inactive means mostly below about 20%;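 further: plate controls were negative control peptide for no effect and reference peptide for full effect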
BoNT-F LC inh: blocks Botulinum neurotoxin F light chain protease. Multiplex microsphere protease cleavage assay, flow cytometry. inhibition, % at 10 µM. hit rate 0.22% among 360,000. AID 588497; in the data active means inhibition above about 35%, passing the limit was not always enough; inconclusive means no clear call, values can overlap the other calls; further: plate controls were buffer without enzyme for full effect and enzyme alone for no effect
Anthrax LF inh2: inhibitors of Bacillus anthracis lethal factor protease; multiplex microsphere protease cleavage assay, LF; inhibition, % at 10 µM; hit rate 0.12% among 360,000; further: plate controls were buffer without enzyme for full effect and enzyme alone for no effect
* hit, by the source's call. Unless noted, no stated cut-off is given here; in the data, active means inhibition above about 30%; inconclusive means no clear call, values can overlap the other calls; inactive means below that.

Screening COc1ccccc1N1CCN(S(=O)(=O)c2cccs2)CC1 returned Bead autofluor 7754, BoNT-A LC inh2 0, PriA SSB inh -11, BoNT-F LC inh -1 and Anthrax LF inh2 -1.
For CCOc1ccccc1-n1nnc(C(=O)Nc2cccc(C(C)=O)c2)c1C the results were PriA SSB inh -2.
`CCC(=O)c1cn(Cc2ccccc2C#N)c2ccccc12` gave Bead autofluor 23775*, BoNT-A LC inh2 -2, PriA SSB inh -11, BoNT-F LC inh -1 and Anthrax LF inh2 0.
`CCn1c(-c2cc3c(C(F)(F)F)nn(C)c3s2)n[nH]c1=S` gave Bead autofluor 16651*, BoNT-A LC inh2 -1, PriA SSB inh -14, BoNT-F LC inh -5 and Anthrax LF inh2 -3.
`Cn1cc(S(=O)(=O)Nc2ccc3c(c2)N(S(=O)(=O)c2ccccc2)CCC3)cn1` gave PriA SSB inh -15.
O=C(O)CCC(=O)N1N=C(c2c(-c3ccccc3)c3cc(Br)ccc3[nH]c2=O)CC1c1ccc(F)cc1 (stereo not given) was read as PriA SSB inh -14.
Cc1cc(NC(=O)c2ccc(S(=O)(=O)N3CCCC3)cc2)n(-c2nc(C)c(C)c(=O)[nH]2)n1 was read as PriA SSB inh -4.
`COC(=O)Nc1ccc(S(=O)(=O)NCC2CCN(C(=O)c3ccccc3F)CC2)cc1` gave PriA SSB inh 10.
Brc1ccc2nc(N3CCc4ccccc4C3)sc2c1 was read as PriA SSB inh -15.
For CCOC(=O)Cc1csc(NC(=O)C2CN(S(C)(=O)=O)C2)n1 the results were PriA SSB inh -2.
Screening CCn1c(CNC(=O)COc2c(C)cccc2C)nnc1SCC(=O)Nc1nccs1 returned Bead autofluor 17164*, BoNT-A LC inh2 8, PriA SSB inh 2, BoNT-F LC inh 10 and Anthrax LF inh2 -14.
Screening CCOP(=O)(OCC)c1nc(/C=C/c2ccccc2)oc1NCc1ccc(OC)cc1 returned Bead autofluor 24914*, BoNT-A LC inh2 -6, PriA SSB inh -61, BoNT-F LC inh -7 and Anthrax LF inh2 -14.
Screening COc1ccccc1-c1nnc(SCC(=O)Nc2nnc(C)s2)o1 returned PriA SSB inh -8.
For CCCCCCn1c2c(c(=N)c3c1CCC3)CCC2 the results were Bead autofluor 22477*, BoNT-A LC inh2 inconclusive, PriA SSB inh -6, BoNT-F LC inh 2 and Anthrax LF inh2 -1.
For CCN(CC)S(=O)(=O)c1cc(NC(=O)C(=O)c2c(-c3ccccc3)cc3ccccn23)ccc1C the results were Bead autofluor 25900*, BoNT-A LC inh2 -4, PriA SSB inh 13, BoNT-F LC inh -10 and Anthrax LF inh2 -3.
`Cc1ccc2c(c1)C1CN(C)CCC1N2Sc1ccccc1[N+](=O)[O-]` (stereo not given) gave Bead autofluor 4062, BoNT-A LC inh2 0, PriA SSB inh 55*, BoNT-F LC inh 4 and Anthrax LF inh2 -6.
`O=C(Nc1ccc(S(=O)(=O)NCC2CCCO2)cc1)c1ccccc1` (stereo not given) gave Bead autofluor 2654, BoNT-A LC inh2 -1, PriA SSB inh -13, BoNT-F LC inh 6 and Anthrax LF inh2 0.
O=C(Cc1csc(NC(=O)NC2CCCC2)n1)Nc1nc2ccccc2s1 was read as PriA SSB inh -2.
Screening CC(=O)c1sc(NC(=O)C=C(C)C)nc1C returned Bead autofluor 17371*, BoNT-A LC inh2 -2, PriA SSB inh -9, BoNT-F LC inh -3 and Anthrax LF inh2 -5.
Screening S=c1[nH]nc(-c2ccccn2)n1N=Cc1ccc(Br)s1 returned PriA SSB inh 79*.
`Cc1ccc2c3c(c(SCC(=O)Nc4nonc4C)nc2c1)CCCC3` gave Bead autofluor 23233*, BoNT-A LC inh2 inconclusive, PriA SSB inh -17, BoNT-F LC inh -1 and Anthrax LF inh2 -3.
`Cn1nc2c(c1NC(=O)c1ccc3c(c1)OCO3)CCC2` gave PriA SSB inh -11.
Screening Cn1c(=O)c(-c2ccccc2)nc2ccccc21 returned Bead autofluor 20471*, BoNT-A LC inh2 -1, PriA SSB inh -22, BoNT-F LC inh -3 and Anthrax LF inh2 2.
CC(C)C(=O)N1N=C(c2cccs2)CC1c1cccs1 (stereo not given) was read as PriA SSB inh -46.
O=C(CCN1CCCCC1)Nn1c(=S)[nH]c2ccccc2c1=O was read as Bead autofluor 23257*, BoNT-A LC inh2 inconclusive, PriA SSB inh -7, BoNT-F LC inh -3 and Anthrax LF inh2 -2.
Screening O=C(CCc1c(F)cccc1Cl)NCc1cccc(Oc2ccccn2)c1 returned PriA SSB inh -2.
